Laboratory results as given in PubChem BioAssay (NCATS).
Records with an inconclusive call do not appear. Entries that show only a call come without a potency. Values without a mark were called inactive. The source made the active and inactive calls. Calls come from the whole dose curve; as a rule, active = well fitted inhibition curve with a large enough effect; inconclusive = small, poorly fitted or top-dose-only effect; inactive = flat fitted curve, though single readings scatter.

Assay: P-glycoprotein substrates identified in KB-8-5-11 adenocarcinoma cell line, qHTS therapeutic library screen (AID 1346987); note: nearly all actives have a fitted effect of over 65% in size; for activity change, negative = cytotoxicity: series mostly up to about 44 µM
Method in brief: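 KB-8-5-11: colchicine-selected sub-line of KB-3-1 over-expressing P-gp; assay medium lacked colchicine. 72 h drug exposure at 37 degree C, CellTiter-Glo.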
Potency is the fitted concentration of half-maximal effect.

Q: Which Potency does the source give for C=C1CC2OC(=O)C(=C)C2C(O)/C=C(\C)CCC1O (stereo not drawn) here?
A: The Potency was “inactive”.

Q: Which Potency does the source give for COCC1=C(C(=O)OC(C)OC(=O)OC(C)C)N2C(=O)[C@@H](NC(=O)/C(=N\OC)c3csc(N)n3)[C@H]2SC1 (stereo partly drawn) here?
A: The Potency was “inactive”.

Q: Which Potency does the source give for Cc1cccc(C)c1N(CCCc1cccnc1)C(=O)C(C)N (stereo not drawn) here?
A: The Potency was “inactive”.

Q: For Cc1cc2c(c(=O)o1)C=C1CC[C@H]([C@H](C)Cn3cnc(=N)c4[nH]cnc43)C[C@@H]1O2, which Potency is on record?
A: The Potency was “inactive”.

Q: Which Potency does the source give for CCOc1ccc(-n2c([C@@H](C)N(Cc3cccnc3)C(=O)Cc3ccc(OC(F)(F)F)cc3)nc3ncccc3c2=O)cc1 here?
A: Its Potency is “inactive”.

Q: Which Potency does the source give for O=C(c1ccccn1)N(Cc1cccs1)C1(C(=O)NC2CCCCC2)CCCCC1 here?
A: The Potency was “inactive”.

Q: For CC[C@H](C)/C=C(C)/C=C/C1=CC2=CC(=O)[C@]3(C)OC(=O)[C@@H](C(C)=O)[C@@H]3C2=CO1, which Potency is on record?
A: The Potency was “inactive”.

Q: For CCCCC1CCC(c2nc(-c3ccncc3)no2)CC1 (stereo not drawn), which Potency is on record?
A: Its Potency is “inactive”.

Q: With CC(=O)OC/C(=C/C(=O)O)CC[C@@H]1C(C=O)=CC[C@@H]2C(C)(C)CCC[C@@]12C as the molecule, how does the Potency read?
A: The Potency was “inactive”.

Q: With C=C1C(=O)O[C@@H]2C[C@H](C)C3=CC(=O)[C@H](O)[C@@]3(C)C[C@H]12 as the molecule, how does the Potency read?
A: Its Potency is “inactive”.

Q: With CCOC(=O)COc1ccc2c(C)c(CCN(CC)CC)c(=O)oc2c1 as the molecule, how does the Potency read?
A: Its Potency is “inactive”.

Q: For O=C(Nc1ccnc(NC(=O)C2CC2)c1)c1c(Cl)cccc1Cl, which Potency is on record?
A: Its Potency is 8.2 µM (active).

Q: For O=C(O)CC(O)(CC(=O)O)C(=O)O, which Potency is on record?
A: Its Potency is “inactive”.

Q: For CC1(C)CCCC2(C)C1C(=O)C=C(C(=O)O)C2(O)C(=O)O (stereo not drawn), which Potency is on record?
A: Its Potency is “inactive”.

Q: With CC1CCCC[C@H]2C(=O)C=C[C@H](O)[C@@H]2CC(=O)O1 (stereo partly drawn) as the molecule, how does the Potency read?
A: The Potency was 7.31 µM (active).

Q: For NCCC[C@H](N)C(=O)O, which Potency is on record?
A: The Potency was “inactive”.

Q: With CCCCC(=O)O as the molecule, how does the Potency read?
A: Its Potency is “inactive”.

Q: Which Potency does the source give for C=C(C(=O)O)[C@@H]1CC=C(CCC(C)=O)[C@@H](C)CC1 here?
A: The Potency was “inactive”.

Q: With CC[C@@H]1C[C@]1(NC(=O)[C@@H]1C[C@@H]2CN1C(=O)[C@H](C(C)(C)C)NC(=O)OCC(C)(C)CCCCc1cccc3c1CN(C3)C(=O)O2)C(=O)NS(=O)(=O)C1CC1 as the molecule, how does the Potency read?
A: The Potency was “inactive”.

Q: Which Potency does the source give for COC(=O)C(Cc1ccc(OCCn2c(=O)sc3cc(C(=O)c4ccccc4)ccc32)cc1)C(=O)OC here?
A: The Potency was “inactive”.

Q: Which Potency does the source give for CC(=O)O[C@H]1C[C@@H]2CC[C@@H]3[C@H](CC[C@@]4(C)[C@H]3C[C@H](N3CC[N+](C)(C)CC3)[C@@H]4OC(C)=O)[C@@]2(C)C[C@@H]1N1CC[N+](C)(C)CC1 here?
A: Its Potency is “inactive”.

Q: Which Potency does the source give for C[C@@H](Nc1ncnc2[nH]c(-c3ccc(O)cc3)cc12)c1ccccc1 here?
A: Its Potency is 8.2 µM (active).

Q: With CC(=O)c1ccc2c(c1)[C@H](NC(=O)c1ccc(F)c(Cl)c1)[C@H](O)C(C)(C)O2 as the molecule, how does the Potency read?
A: The Potency was “inactive”.

Q: For COc1ccc2nccc(C(=O)CC[C@@H]3CCN(CC#Cc4cc(F)cc(F)c4F)C[C@@H]3C(=O)O)c2c1, which Potency is on record?
A: Its Potency is “inactive”.

Q: Which Potency does the source give for COc1cccc(CN(C(=O)CC(C)(C)C)[C@H]2C[C@H](C(=O)N3CCNCC3)N(Cc3ccc4c(c3)OCO4)C2)c1 here?
A: Its Potency is “inactive”.

Q: With C[C@@H]1O[C@@H](O[C@H]2CC[C@@]3(C)C(CC[C@]4(C)C3CC=C3[C@@H]5CC(C)(C)CC[C@]5(C(=O)O[C@@H]5O[C@H](CO)[C@@H](O)[C@H](O)[C@H]5O)CC[C@]34C)[C@]2(C)CO)[C@H](O)[C@H](O[C@@H]2O[C@H](CO)[C@@H](O)[C@H](O)[C@H]2O)[C@H]1O (stereo partly drawn) as the molecule, how does the activity change, negative = cytotoxicity read?
A: The activity change, negative = cytotoxicity was 3.4% [at 9.29 µM].

Q: Which Potency does the source give for CC[C@@H](Nc1c(Nc2cccc(C(=O)N(C)C)c2O)c(=O)c1=O)c1cc(C(C)C)co1 here?
A: The Potency was “inactive”.

Q: For COc1ccc(CNCc2cccc3ccccc23)cc1, which Potency is on record?
A: Its Potency is “inactive”.
